An excerpt weighted towards active compounds, which were near 2.9% of everything screened.
TSHR antag: blocks TSH signaling through the human TSH receptor; P16473; TSHR-expressing cells, TSH-stimulated cAMP HTRF, 2 h; active compounds read low; activity change, negative = inhibition, % at 11.5 µM; 330,000 compounds, 0.2% hits;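 active = activity change below a set negative limit, meaning inhibition stronger than a set level, cut at about -70% in these data; inconclusive = activity change between two set negative limits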; also: % is scaled to controls: 0 for no effect and ±100 for the full control effect
Target sequence (P16473 whole entry, looked up): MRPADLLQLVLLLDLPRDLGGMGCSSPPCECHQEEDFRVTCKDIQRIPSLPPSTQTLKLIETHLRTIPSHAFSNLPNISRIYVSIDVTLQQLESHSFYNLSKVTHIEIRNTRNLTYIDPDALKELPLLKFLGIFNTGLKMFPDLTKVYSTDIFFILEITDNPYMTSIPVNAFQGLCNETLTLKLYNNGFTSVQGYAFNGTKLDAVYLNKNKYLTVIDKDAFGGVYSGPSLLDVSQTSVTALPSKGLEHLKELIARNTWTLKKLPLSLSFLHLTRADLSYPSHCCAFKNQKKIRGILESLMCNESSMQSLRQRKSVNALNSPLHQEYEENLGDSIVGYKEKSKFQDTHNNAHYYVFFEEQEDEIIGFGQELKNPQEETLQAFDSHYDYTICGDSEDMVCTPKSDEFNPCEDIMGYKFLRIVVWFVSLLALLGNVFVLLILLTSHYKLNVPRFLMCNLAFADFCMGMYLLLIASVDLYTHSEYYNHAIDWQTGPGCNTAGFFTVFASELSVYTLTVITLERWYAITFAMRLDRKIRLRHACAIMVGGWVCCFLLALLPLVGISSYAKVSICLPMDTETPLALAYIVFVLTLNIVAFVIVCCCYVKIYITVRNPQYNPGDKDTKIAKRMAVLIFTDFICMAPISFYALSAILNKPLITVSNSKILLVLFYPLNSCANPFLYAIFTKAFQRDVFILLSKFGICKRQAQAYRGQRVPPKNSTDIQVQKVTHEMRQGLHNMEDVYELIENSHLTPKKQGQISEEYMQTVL
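Inhibition of cAMP made by TSHR-expressing cells under TSH stimulation (4nM final, EC80; 2 h, 37 deg C) is quantified with a one-step lysis HTRF kit, anti-cAMP cryptate versus cAMP-d2.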
DRD3 antagonist: antagonists of human D3 dopamine receptor; P35462; D3R cells, DiscoveRx beta-arrestin luminescence, antagonist mode; active compounds read low; max response, negative = inhibition, %; 360,000 compounds, 2.5% hits; AID 652054; in the data active = max response below about -50%; inconclusive = no clear call, values can overlap the other calls; also: % is scaled to controls: 0 for no effect and ±100 for the full control effect
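Cells expressing the human receptor were seeded at 1500 cells/well, incubated overnight at 37 degrees C in 5% CO2, then exposed to library compounds with dopamine controls for 90 minutes at 37 degrees C before luminescent detection.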
B2AR arrestin: agonists driving beta-arrestin recruitment to human beta2-adrenergic receptor; P07550; beta-arrestin recruitment to beta2AR, cell-based reporter; Potency, µM (series often up to 46.1 µM), without a hit: at the top dose activation, most hits filed as activators; 330,000 compounds, 0.02% hits; active = well fitted activation curve with a large enough effect; inconclusive = small, poorly fitted or top-dose-only effect;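 also: potency is read from the fitted curve at half-maximal effect; 0% = DMSO controls and full agonism = EC100 isoproterenol or metaproterenol; nearly all actives have a fitted effect of over 65% in size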
D3 ag: D3 dopamine receptor (human) agonism | P35462 | D3R DiscoveRx beta-arrestin cells, luminescence, 90 min | max activation, % | 410,000 compounds, 0.58% hits | AID 652048; in the data active = max activation above about 30%; also: 0% is about no effect
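Agonist-mode cell screen: cells plated at 1500/well and incubated overnight at 37 °C, then exposed to library compounds for 90 min at 37 °C. Detection reagent was added for 30–60 min at room temperature, and luminescence was read.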
An asterisk follows results filed as active; ? = inconclusive; / = not tested or not shown.

SMILES	TSHR antag	DRD3 antagonist	B2AR arrestin	D3 ag
Clc1ccc(OCCCNCc2ccccc2)c(Br)c1	-2.9	-78.6*	-0.1%	-21.1
CCCOc1ccc(NC(=O)CNC(=O)c2cc(OC)cc(OC)c2)cc1OCCC	-7.1	-57.7*	0.6%	-19.5
O=C(N=C1SC2CS(=O)(=O)CC2N1c1ccc(F)cc1)C1CC1 (centres undefined)	-109.2*	-3.8	0.2%	-2.3
Cc1cccc(NC(=O)C2CCN(S(=O)(=O)c3ccc4c(c3)NC(=O)CO4)CC2)c1	-134.2*	11.5	-0.7%	5.8
O=C(NC1CCN(Cc2ccccc2)CC1)c1c(Cl)cccc1Cl	4.0	-10.5	0.0%	-8.7
O=C(NCCN1CCC(n2c(=O)[nH]c3ccccc32)CC1)c1cccc2c1-c1ccccc1C2=O	/	0.0	/	-13.6
Cc1cccc(C)c1N(CCCc1cccnc1)C(=O)C(C)N (centres undefined)	/	/	/	3.9
CCC(C)NCCOCCOc1ccc(Cl)cc1Br (centres undefined)	23.1	-82.8*	-0.5%	-20.6
COc1ccc(C)cc1NC(=O)CSc1nc(=O)n(Cc2ccncc2)c2c1CCC2	/	/	/	-11.5
CCc1c(-c2ccc(OC)cc2)ncn1Cc1cccc(-c2ccccc2)c1	/	-1.0	/	5.7
COc1cccc(CNC(=O)Cc2c(C)c3c(cc(C)c4c(C)coc43)oc2=O)c1	/	/	/	7.5
CC(CCc1ccccc1)NC(=O)CN1CCN(Cc2ccccc2)C1=O (centres undefined)	-5.7	26.2	0.2%	30.8*
Cc1cc(C(F)F)n2nc(C(=O)Nc3ccc(F)cc3F)nc2n1	5.6	-53.7*	0.0%	4.5
Cc1ccc2nc(-c3cc(NC(=O)/C=C/c4ccccc4)ccc3Cl)oc2c1	/	/	/	-9.8
Cc1ccc(CN2CCN(Cc3cnc(C)s3)CC2CCO)cc1 (centres undefined)	-5.0	-59.7*	-0.3%	-14.8
O=[N+]([O-])c1ccccc1S(=O)(=O)N1CCN(C2CCN(Cc3ccccc3)CC2)CC1	-1.4	-76.5*	0.1%	-38.3
O=C1[C@@H]2Cc3c([nH]c4ccccc34)C(c3ccccc3)N2C(=O)CN1C1CCN(Cc2ccccc2)CC1 (some centres undefined)	4.0	-11.3	0.2%	-15.0
O=C(NCCN1CCC(n2c(=O)[nH]c3ccccc32)CC1)c1ccc(Cl)c(Cl)c1	/	-85.1*	/	-15.1
CCN(CC)CCOc1cccc(C(C)C)c1	-4.1	-10.8	-0.4%	-22.5
COCCn1nnnc1C(c1cccc(C#N)c1)N1CCCCCC1 (centres undefined)	-15.8	-74.6*	0.3%	-1.6
O=C(Cn1c2[n+](c3ccc(C(F)(F)F)cc31)CCCCC2)Nc1ccccc1	17.6	-51.4*	3.9%	-33.1
Cc1cccc(C)c1NC(=O)N1CCC(c2nc3ccccc3o2)CC1	-2.3	-74.9*	-0.3%	1.4
COc1ccc(Cl)cc1-c1cc(C(=O)Nc2ccc(Br)cc2)[nH]n1	/	-76.1*	/	-21.8
CN1CCN(C(c2ccccc2Cl)c2sc3nc(-c4ccco4)nn3c2O)CC1 (centres undefined)	/	/	/	-8.6
Cc1ccc(-c2noc(CCC(=O)Nc3ccc(C)cn3)n2)cc1	24.3	-73.0*	-0.9%	-6.9
SMILES	TSHR antag	DRD3 antagonist	B2AR arrestin	D3 ag
CCN(CC)c1ccc(NC2=C(Cl)C(=O)c3ccccc3C2=O)cc1	-92.8*	-82.2*	14.8%	-27.6
Cc1c(CCC(=O)NCCc2ccccc2)c(=O)oc2c(C)c(O)ccc12	/	/	/	-12.8
CC1CCCC(C)N1/N=C/c1cc(Br)cc(Br)c1O (centres undefined)	4.7	-61.7*	-0.4%	-9.0
O=C1C(Cl)=C(NCCN2CCCCC2)C(=O)c2ccccc21	9.8	-63.2*	-0.3%	-22.2
Cc1ccc(C(=O)Nc2nnc(-c3ccco3)o2)cc1	-6.1	-18.9	0.4%	-5.8
O=C(NC(=S)Nc1cccc(F)c1)c1cccc([N+](=O)[O-])c1	32.9	-51.4*	6.2%	-9.2
COc1ccc(NC(=O)CCn2cnc3onc(-c4ccc(F)cc4)c3c2=O)cc1OC	/	/	/	-6.0
COc1ccc([C@H]2CC(=O)C=C(c3ccc(OC(F)(F)F)cc3)C2)cc1	-19.7	?	0.4%	-13.5
C/C=C/c1ccc(OCCCNC2CCCC2)c(OC)c1	18.5	-60.7*	-1.0%	0.2
O=C1OC(c2ccccc2)=C/C1=C\N1CCOCC1	-7.8	?	?	-8.3
COC(=O)C(=C/C(C)=C/c1cccnc1)C(=O)OC	5.4	-51.8*	-0.1%	1.2
O=C(NCc1cccnc1)c1nn(-c2ccccc2F)nc1CO	/	/	/	-13.4
CCc1ccc(NCc2cc3cc4c(cc3n(CC(=O)Nc3ccccc3OC)c2=O)OCCO4)cc1	/	/	/	1.9
Cc1nn(CCOc2ccccc2Cl)c(C)c1[N+](=O)[O-]	-5.6	?	-0.4%	-11.2
OC(c1ccccc1)c1nc(-c2cccc(F)c2)cs1 (centres undefined)	/	-55.4*	/	-7.7

Source: PubChem BioAssay
